# HT1080 IDH1KD tx: kills HT-1080 cells with IDH1 knockdown; HT-1080 IDH1 knockdown viability, ATP luminescence, 48 h; Potency, µM (series often up to 46.1 µM), inactives show at the highest dose activity, negative = toxicity, usual class: cytotoxic; hit rate 2% among 360,000; AID 686971;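 note: potency is the fitted concentration of half-maximal effect; 0% = DMSO wells and -100% = cell-free medium wells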
#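 Using the IDH1-knockdown HT-1080 line run in the same batch and compound series as the NT line, viability after 48 h at 37 °C was determined by CellTiter-Glo luminescence and expressed as % activity.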
# IL-1B inflam inh: inflammasome signaling inhibition, IL-1 beta readout; THP-1 LPS/ATP IL-1B secretion, AlphaLISA, 16 h; stronger effect = lower value; activity change, % at 57.5 µM; hit rate 4.7% among 360,000; AID 743279; in the data active = activity change below about -50%; inconclusive = mostly about -30% to -49%
#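 THP-1 cells pretreated 1 hr with compounds (up to 57.5 uM final), then stimulated with LPS (250 ng/mL final) plus ATP (1.25 mM final); secreted IL-1B measured by AlphaLISA after 16 hr, decreased signal indicating inhibition.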
# HT1080-NT tox: kills 2HG-producing HT-1080-NT fibrosarcoma cells; HT-1080-NT fibrosarcoma viability, CellTiter-Glo ATP luminescence, 48 h; Potency, µM (titrated, usually from 46.1 µM), without a hit: at the top dose activity, negative = less viability, most hits filed as cytotoxic; hit rate 1.6% among 360,000;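 note: NT is the 2HG producing partner of a matched IDH1 knockdown line; potency is the fitted concentration of half-maximal effect; 0% = DMSO-treated cells and -100% = media-only wells without cells; nearly all actives have a fitted effect of over 55% in size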
#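 Compounds were tested in concentration-response format on HT-1080-NT cells for 48 hours at 37 degrees C. Cell viability came from CellTiter-Glo luminescence; curves were classified by r2, response magnitude and activity.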
# 12-LOX inh: blocks human arachidonate 12S-lipoxygenase. P18054. purified 12hLO, xylenol orange hydroperoxide absorbance. Potency, µM (highest dose often 108 µM), without a hit: at the top dose activity change, negative = inhibition, actives largely listed as inhibitors. hit rate 1.1% among 580,000. AID 1671190; note: potency is the fitted concentration of half-maximal effect
# Target sequence (P18054 whole entry, looked up): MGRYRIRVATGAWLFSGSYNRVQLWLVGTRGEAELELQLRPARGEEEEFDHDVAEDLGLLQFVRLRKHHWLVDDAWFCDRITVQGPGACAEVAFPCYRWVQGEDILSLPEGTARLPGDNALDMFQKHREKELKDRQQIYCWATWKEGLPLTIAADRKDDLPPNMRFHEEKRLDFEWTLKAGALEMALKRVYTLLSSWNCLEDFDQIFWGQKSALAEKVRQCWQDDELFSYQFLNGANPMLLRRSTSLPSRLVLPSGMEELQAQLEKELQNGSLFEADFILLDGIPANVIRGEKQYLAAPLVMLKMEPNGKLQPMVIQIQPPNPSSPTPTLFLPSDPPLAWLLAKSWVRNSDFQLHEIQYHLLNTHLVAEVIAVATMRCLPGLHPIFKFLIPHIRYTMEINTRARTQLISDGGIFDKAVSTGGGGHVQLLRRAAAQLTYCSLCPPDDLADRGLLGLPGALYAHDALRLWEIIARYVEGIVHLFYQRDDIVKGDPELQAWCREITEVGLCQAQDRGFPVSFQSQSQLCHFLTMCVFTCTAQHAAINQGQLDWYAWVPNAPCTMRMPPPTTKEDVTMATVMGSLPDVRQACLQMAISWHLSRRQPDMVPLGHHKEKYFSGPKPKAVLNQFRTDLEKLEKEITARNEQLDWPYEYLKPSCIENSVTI
#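 Purified human 12hLO at 150 nM in 25 mM Hepes, 0.01% Triton X-100, pH 7.0, preincubated 15 min at room temperature with compound. Reaction started with 40 uM arachidonic acid, 30 min at room temperature. Hydroperoxide measured by Fe-xylenol orange, 573/405 nm absorbance ratio.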
# DT40 TDP1 no CPT: qHTS for Inhibitors of human tyrosyl-DNA phosphodiesterase 1 (TDP1): qHTS in cells in absence of CPT | Potency, µM (titrated, usually from 46.2 µM), for the others: at the highest dose activity change, negative = growth inhibition, hits mostly inhibitors | hit rate 15% among 420,000 | AID 686978, 2013 | DT40 Tdp1-/- hTDP1 cells, no CPT, ATP luminescence, 48 h; note: potency is the fitted concentration of half-maximal effect; nearly all actives have a fitted effect of over 55% in size
#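 Chicken DT40 Tdp1-/- cells stably complemented with human TDP1 were seeded at 400 cells/well with DMSO in place of 20 nM camptothecin. After compound pinning, cells grew at least 48 hr at 37 °C; viability read by CellTiter-Glo luminescence.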
# TDP1 cell CPT: growth inhibition of DT40 Tdp1-/-;hTDP1 cells with camptothecin (screen for TDP1 inhibitors); chicken DT40 Tdp1-/-;hTDP1 cells + 20 nM CPT, ATP luminescence, 48 h; hit rate 12% among 420,000; Potency, µM (series often up to 46.2 µM), for inactives: at the highest dose activity change, negative = growth inhibition, most hits filed as inhibitors; AID 686979; note: potency is the fitted concentration of half-maximal effect; nearly all actives have a fitted effect of over 55% in size
#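 Chicken DT40 Tdp1-/- cells complemented with human TDP1, 400 cells/well, exposed to compounds plus 20 nM camptothecin for at least 48 h at 37 C; viability read as ATP content by CellTiter-Glo luminescence.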
# * marks the source's active call; other numbers are inactive results; u = inconclusive; x = no result given; [ ] = remark or other dose. This excerpt belongs to a sample that is enriched for hits. Unless noted, calls come from the whole dose curve; as a rule, active = well fitted curve in the direction sought with a large enough effect; inconclusive = small, poorly fitted or top-dose-only effect, or another doubt; inactive = no such curve, though single readings can be large; an effect the other way counts as inactive or inconclusive. Unless noted, % is set by controls: 0 for no effect and ±100 for the full control effect.
SMILES,HT1080 IDH1KD tx,IL-1B inflam inh,HT1080-NT tox,12-LOX inh,DT40 TDP1 no CPT,TDP1 cell CPT
COc1ccc(CN(Cc2ccccc2)C(=O)CN2CCN(C)CC2)cc1COc1ccc(NC(C)=O)cc1,-13.6%,x,-16.3%,x,17.8µM*,u
CNC(=S)N1N=C(c2ccc(OC)cc2)CC1c1ccc(Cl)cc1Cl (stereo not drawn),8.0%,-23.9,3.3%,-3.0%,-25.7%,-26.6%
O=C(CCC(=O)N1CCN(c2ccccn2)CC1)c1cccs1,-9.7%,-28.3,-11.8%,8.2%,-18.8%,u
COCCNC(=O)c1ccc2c(=O)n(CCc3ccccc3)c(SCC(=O)CC(=O)OC)nc2c1,x,x,x,-2.9%,20.6µM*,u
CCCCn1c(N)c(N(CC(C)C)C(=O)c2cc3c(s2)CCC(C)C3)c(=O)[nH]c1=O (stereo not drawn),x,x,x,134.4%,x,x
COc1ccc(Nc2cc3n(c(=O)n2)CCc2cc(OC)c(OC)cc2-3)c(C)c1,-2.7%,0.0,-15.9%,u,14.6µM*,u
O=C(OCc1ccccc1)c1cccc(-c2nnc(-c3ccccc3)o2)c1,-4.4%,-1.7,21.7%,7.2%,-15.7%,u
COc1ccccc1NC(=O)COc1nc(CC(C)C)c2c(c1C#N)CCCC2,x,x,x,3.3%,x,x
Cc1cccc(Cn2cc(C(=O)Nc3cc(F)ccc3F)ccc2=O)c1,x,x,x,0.0%,16.4µM*,u
Cc1nc(C(=O)Nc2cc(F)cc(Cl)c2)sc1C1(C)CC(c2ccccc2)=NO1 (stereo not drawn),-3.4%,u,-11.3%,u,20.6µM*,16.4µM*
CC(=O)Nc1ccc(Nc2nc(C)c([N+](=O)[O-])c(Nc3ccccc3)n2)cc1,u,-24.0,-24.6%,-2.5%,18.4µM*,23.1µM*
O=C(Cn1nc(Cl)nc1Cl)c1ccc2c(c1)OCCO2,0.4%,u,-9.5%,0.5%,13µM*,5.17µM*
Cc1ccc(-c2cc(C(=O)NC(C)C)c3ccccc3n2)cc1C,x,x,x,-6.5%,x,x
O=C(Nc1ccc(Br)cn1)c1ccc2ccccc2c1,-15.0%,22.0,-6.8%,u,14.6µM*,u
Cc1nn(Cc2ccccc2)c2c1C(c1cccc(Cl)c1)C(C#N)=C(N)O2 (stereo not drawn),u,62.0,-24.1%,u,18.4µM*,23.1µM*
CCCCOc1ccc(C(=O)NCC2(c3ccccc3)CCOCC2)cc1,0.3%,-14.4,-4.7%,-5.8%,u,20.6µM*
COc1ccc(Nc2cc(C)nc3ccc(OC)cc23)cc1,u,-100.7*,u,0.0%,u,-3.5%
O=C(CCCc1ccccc1)c1ccc2c(c1)OCCO2,-0.2%,14.4,-1.9%,-8.9%,-20.2%,-16.5%
OC1(c2cccs2)CN(c2ccc(Br)cc2)C2=[N+]1CCCS2 (stereo not drawn),u,u,u,0.0%,14.6µM*,u
COC(CN(C(=O)CCl)C(C(=O)NC1CCCC(C)C1C)c1ccc(C)cc1)OC (stereo not drawn),-0.9%,-100.0*,-0.9%,x,20.6µM*,5.17µM*
O=C(c1ccco1)N1CCCN(c2cc(-c3ccc(Br)cc3)[nH]n2)CC1,x,x,x,-15.4%,x,x
COc1ccc(-c2ccc(C#N)c(SCC(=O)Nc3ccccc3Cl)n2)cc1,x,x,x,-4.6%,x,x
CC[C@]1(O)C[C@@H]2CN(CCc3c([nH]c4ccccc34)[C@@](C(=O)OC)(c3cc4c(cc3OC)N(C)C3[C@]45CCN4CC=C[C@](CC)(C45)[C@@H](OC(C)=O)[C@]3(O)C(=O)OC)C2)C1 (stereo partly drawn),x,x,x,6.6%[57.4 µM],0.0159µM*,0.0252µM*
Cc1nn(CC(=O)NC(C)c2ccccc2)c(=O)c2ccccc12 (stereo not drawn),8.6%,1.3,1.9%,4.1%,-1.8%,-8.6%

# High-throughput results from PubChem.
